Some test systems named below: HT29 colon; SNB-75 CNS; SNB-19 CNS; PC-3 prostate; SK-MEL-5 melanoma; UACC-62 melanoma; LOX IMVI melanoma; SK-MEL-28 melanoma; SK-MEL-2 melanoma; U251 CNS.
Common to all, as to assay: NCI-60 one-dose screen, 48 h (100 = growth as untreated, 0 = no growth, -100 = all killed)
Holding throughout (conditions): 10 µM unless noted

The text below walks through data of PubChem BioAssay (NCI).

The panel holds about 83,000 compounds, 20% with a hit somewhere; the sample as a whole holds those more often.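 48-hour exposure, single concentration, 96-well plates; percent growth endpoint where 0 means no net growth. Active: below 10.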 Unmarked numbers belong to inactive results. Calls of active or inactive are those of the source.

Consider `O=C1Nc2ccc(F)cc2/C1=C/c1nc(-c2ccc(F)cc2)n2ccccc12`, for which the growth in the test on HT29 colon was 95.6%; in the test with SNB-75 CNS, 93.6%; in the test on SNB-19 CNS it was 105%; with PC-3 prostate it was 115%; with SK-MEL-5 melanoma, 103%; with UACC-62 melanoma, 97%. Besides, the growth was 92.9% in the test with LOX IMVI melanoma, 112% with SK-MEL-28 melanoma and 132% in the test on SK-MEL-2 melanoma.

In the case of `OC(c1cc(C(F)(F)F)nc2c(C(F)(F)F)cccc12)C1CCCCN1` (stereo unspecified), the growth with HT29 colon was -66.5% (active); with SNB-75 CNS, 33%; with SNB-19 CNS, 53.7%; in the test on PC-3 prostate, 36.7%; in the test with SK-MEL-5 melanoma, 61.3%; in the test on UACC-62 melanoma, 76.6%. Further, the growth in the test with LOX IMVI melanoma was 11.9%; in the test on SK-MEL-28 melanoma, 72.1%; in the test on SK-MEL-2 melanoma, 56.4%.

In the case of `Nc1ncc(-c2cnn(C3CCNCC3)c2)cc1-c1nc2cc(Cl)ccc2o1`, the growth in the test with HT29 colon was -100% (active); in the test on SNB-75 CNS, -97.9% (active); with SNB-19 CNS, -91.1% (active); with U251 CNS, -100% (active); in the test with UACC-62 melanoma, -100% (active); in the test on LOX IMVI melanoma, -96.9% (active). Besides, the growth was -100% (active) with SK-MEL-28 melanoma and -90.8% (active) with SK-MEL-2 melanoma.

Turning to `CCOC(=O)c1ccccc1OC(=O)NNc1ccccc1`, the growth with HT29 colon is 109%; in the test on SNB-75 CNS, 78.9%; in the test with SNB-19 CNS it was 90.7%; in the test on PC-3 prostate, 34.9%; with SK-MEL-5 melanoma, 57.2%; with UACC-62 melanoma, 21.5%. For the same compound, the growth with LOX IMVI melanoma is 73.5%; in the test on SK-MEL-28 melanoma it was 93.6%; in the test with SK-MEL-2 melanoma it was 33.2%.

Take `CC(C)COCC(CN(Cc1ccccc1)c1ccccc1)N1CCCC1` (stereo unspecified): the growth in the test with HT29 colon was -24.5% (active); in the test on SNB-75 CNS it was 72.5%; in the test with SNB-19 CNS, 79.1%; in the test on PC-3 prostate, 41.9%; in the test with SK-MEL-5 melanoma it was 51.4%; with UACC-62 melanoma, 81.1%. Also, the growth with LOX IMVI melanoma is 47.5%; in the test on SK-MEL-28 melanoma, 84.9%; with SK-MEL-2 melanoma it was 77.2%.

`c1ccc(-c2nnc(Nc3nnc(-c4ccccc4)s3)s2)cc1`: the growth in the test with HT29 colon was 106%; in the test with SNB-75 CNS, 93.4%; in the test on SNB-19 CNS, 111%; in the test on PC-3 prostate, 97.7%; in the test with SK-MEL-5 melanoma, 100%; in the test on UACC-62 melanoma, 103%. In addition, the growth in the test with SK-MEL-28 melanoma was 112%.

Regarding `O=C(Nc1cccc(-n2cc(-c3ccncc3)c(-c3ccc(O)c(Cl)c3)n2)c1)Nc1ccc(Cl)c(C(F)(F)F)c1`, the growth in the test with HT29 colon is 21.6%; in the test on SNB-75 CNS, -12% (active); in the test with SNB-19 CNS, 33.1%; in the test with PC-3 prostate it was -22.6% (active); in the test on SK-MEL-5 melanoma, -35.9% (active); with UACC-62 melanoma, -38.9% (active). Moreover, the growth in the test on LOX IMVI melanoma is 0.0501% (active); with SK-MEL-28 melanoma, -12.8% (active).

Turning to `OCc1nnn(-c2ccccc2)c1CO`, the growth was 103% in the test on HT29 colon; 94.8% in the test on SNB-75 CNS; 115% with SNB-19 CNS; 107% with SK-MEL-5 melanoma; 101% in the test with UACC-62 melanoma; 100% in the test on LOX IMVI melanoma. Besides, the growth in the test with SK-MEL-28 melanoma was 128%; in the test on SK-MEL-2 melanoma, 113%.

`C/C(=C\CCc1ccsc1)CC/C=C(\C)CCCN1CCN(CCO)CC1`: the growth in the test with HT29 colon was -34.4% (active); in the test on SNB-75 CNS, 42.7%; with SNB-19 CNS it was 64%; with PC-3 prostate it was 55.3%; in the test with UACC-62 melanoma it was -73.9% (active); with SK-MEL-28 melanoma it was 58.1%.

On to `O=C(Nc1ccc(Cl)cc1Cl)Nc1ccc(-c2cccnc2)cc1N1CCC(CO)CC1`, for which the growth with HT29 colon was 28%; with SNB-75 CNS, 39.4%; in the test with U251 CNS it was 29.8%; in the test on PC-3 prostate, 16.6%; in the test on SK-MEL-5 melanoma, 27.4%; in the test with UACC-62 melanoma it was 26%. Further, the values for the growth with LOX IMVI melanoma, in the test on SK-MEL-28 melanoma and with SK-MEL-2 melanoma were 37.7%, 46.6% and 34.9%, respectively.

For `C/C(=C\CCc1ccsc1)CC/C=C(\C)CCCN1CCC(CO)CC1`, the growth is -42.6% (active) in the test with HT29 colon; 41.1% in the test with SNB-75 CNS; 52.6% with SNB-19 CNS; 41.2% in the test on PC-3 prostate; -83.4% (active) in the test on UACC-62 melanoma; 9.39% (active) in the test with SK-MEL-28 melanoma.

As to `COc1cc2c(cc1OCCCOc1ccc(-c3cc4ccccc4c4ccccc34)cc1)N=C[C@@H]1CCCN1C2=O`, the growth is -46.6% (active) in the test on HT29 colon; -78% (active) in the test on SNB-75 CNS; -46.8% (active) in the test on SNB-19 CNS; -80.2% (active) in the test on SK-MEL-5 melanoma; -83.6% (active) with UACC-62 melanoma; -62.1% (active) in the test on LOX IMVI melanoma. Further, the growth in the test on SK-MEL-28 melanoma is -62.2% (active); with SK-MEL-2 melanoma, -78.8% (active).

On to `COc1ccc(CCN2CCCN3C2=Nc2ccccc2S3(=O)=O)cc1`, for which the growth in the test with HT29 colon is 13.7%; in the test on SNB-75 CNS, 16.2%; in the test with U251 CNS, 30%; in the test with PC-3 prostate it was 38.5%; with SK-MEL-5 melanoma, 35.9%; in the test with UACC-62 melanoma, 23.5%. Besides, the growth with LOX IMVI melanoma was 27.7%; with SK-MEL-28 melanoma, 62.5%; in the test with SK-MEL-2 melanoma it was 51.9%.

`CN1COc2ccc3ccccc3c2C1`: the growth in the test on HT29 colon is 99.2%; in the test with SNB-75 CNS, 72.1%; in the test with SNB-19 CNS it was 104%; in the test with SK-MEL-5 melanoma, 105%; in the test on UACC-62 melanoma it was 85%; with SK-MEL-28 melanoma, 98.6%. For the same compound, in the test on SK-MEL-2 melanoma, the growth was 93.2%.

Turning to `CCC1=C(c2ccc(OC)cc2)C(C)(C)Oc2c1ccc(O)c2CN1CCCC1`, the growth is 50.4% in the test on HT29 colon; 41.3% in the test with SNB-75 CNS; -25.4% (active) in the test with U251 CNS; 47.1% with PC-3 prostate; -97.6% (active) in the test on SK-MEL-5 melanoma; 10.5% in the test on UACC-62 melanoma. For the same compound, the figures for the growth in the test on LOX IMVI melanoma, in the test on SK-MEL-28 melanoma and in the test on SK-MEL-2 melanoma were -59.7% (active), -75.6% (active) and -58.5% (active), respectively.
